Compound activity deposited in PubChem BioAssay by several laboratories.
Only some compounds are listed: those with a hit (about 3.2% of all), similar ones and a draw of the others.
Mtb betalactam: beta-lactam sensitization of Mtb H37Rv | M. tuberculosis H37Rv growth with meropenem, percent inhibition | inhibition, % at 25 µM | hit rate 0.27% among 330,000; call rule not given here;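 further: growth measured after seven days incubation then overnight dye step; 0% = bacteria only wells and 100% = bacteria with antibiotic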
FBA Mtb inh: Mtb fructose-bisphosphate aldolase inhibition; P9WQA3; purified M. tuberculosis FBA, fluorescence read-out; inhibition, % at 1 µM; hit rate 2.3% among 360,000;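 further: 0% = vehicle and 100% = reference inhibitor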
Target sequence (P9WQA3 whole entry, looked up): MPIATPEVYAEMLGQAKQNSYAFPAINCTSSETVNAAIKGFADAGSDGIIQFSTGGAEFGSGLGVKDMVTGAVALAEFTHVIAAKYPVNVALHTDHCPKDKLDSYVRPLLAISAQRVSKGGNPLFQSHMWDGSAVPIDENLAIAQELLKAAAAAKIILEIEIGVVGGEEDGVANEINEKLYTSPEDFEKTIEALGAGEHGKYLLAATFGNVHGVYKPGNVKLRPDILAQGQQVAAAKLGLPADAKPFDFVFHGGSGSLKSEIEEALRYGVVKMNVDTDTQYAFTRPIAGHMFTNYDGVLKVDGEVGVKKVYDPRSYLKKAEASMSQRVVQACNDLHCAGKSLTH
GDH-TPI counter-1: GDH-TPI coupled enzyme inhibition counter-screen. inhibition, % at 4.8 µM. hit rate 1.2% among 360,000. GDH-TPI coupled enzyme counterscreen, NADH absorbance; in the data active means inhibition above about 30%;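 further: 0% = DMSO wells and 100% = wells lacking the enzyme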
PriA SSB inh: blocks PriA binding to SSB C-terminal tail; hit rate 0.6% among 430,000; inhibition, % at 33 µM; AlphaScreen SSBct-PriA binding, biotinylated peptide; in the data active means inhibition mostly above about 37%, no sharp cut-off; inactive means mostly below about 20%;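 further: plate controls were negative control peptide for no effect and reference peptide for full effect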
Rv3671c protease: Rv3671c (M. tuberculosis) protease inhibition; hit rate 0.048% among 320,000; P9WHR9; inhibition, % at 5.96 µM; in the data active means inhibition above about 38%;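 further: extracellular domain of Rv3671c used as enzyme; 0% = enzyme with DMSO and 100% = no enzyme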
Target sequence (P9WHR9 whole entry, looked up, the tested form may be a part): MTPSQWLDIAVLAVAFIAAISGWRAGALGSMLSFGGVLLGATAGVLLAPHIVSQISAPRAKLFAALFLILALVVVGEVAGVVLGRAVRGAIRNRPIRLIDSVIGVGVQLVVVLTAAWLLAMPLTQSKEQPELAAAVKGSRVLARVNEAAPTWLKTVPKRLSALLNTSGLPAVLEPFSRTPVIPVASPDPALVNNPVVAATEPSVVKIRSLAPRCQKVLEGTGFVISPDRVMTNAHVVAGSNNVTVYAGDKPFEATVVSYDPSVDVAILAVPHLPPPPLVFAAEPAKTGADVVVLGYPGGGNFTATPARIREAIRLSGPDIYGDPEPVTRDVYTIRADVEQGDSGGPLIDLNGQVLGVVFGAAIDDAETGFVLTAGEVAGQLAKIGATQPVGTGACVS
Mtb UGM inh: Mtb UDP-galactopyranose mutase inhibition | purified UGM, fluorescence polarization probe displacement | AID 504406 | hit rate 0.06% among 320,000 | P9WIQ1 | inhibition, % at 10 µM; in the data active means inhibition above about 10%, passing the limit was not always enough
Mtb FBA confirm: confirmation of M. tuberculosis fructose-bisphosphate aldolase inhibitors | shares compounds with FBA Mtb inh | hit rate 78% among 5,600 | purified M. tuberculosis FBA, fluorescence read-out | AID 651616 | inhibition, % at 1 µM;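 further: 0% = vehicle wells and 100% = reference inhibitor wells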
GDH-TPI counter-2: counter-screen for M. tuberculosis FBA inhibitors: GDH-TPI coupled enzyme inhibition; shares compounds with FBA Mtb inh; GDH-TPI coupled enzyme counterscreen, fluorescence; inhibition, % at 1 µM; hit rate 81% among 5,600; AID 652141; in the data active means inhibition above about 10%
GDH-TPI DR: counter-screen for M. tuberculosis FBA inhibitors: GDH-TPI dose response. IC50, µM. GDH-TPI coupled enzyme assay, fluorescence, artifact counterscreen. shares compounds with FBA Mtb inh. hit rate 79% among 170. AID 652145; call rule not given here
Active calls of the source: *; ? = inconclusive; · = not tested or not shown; + = active, no number. Unless noted, no stated cut-off is given here; in the data, active means inhibition above about 27%; inactive means the rest.

SMILES | Mtb betalactam | FBA Mtb inh | GDH-TPI counter-1 | PriA SSB inh | Rv3671c protease | Mtb UGM inh | Mtb FBA confirm | GDH-TPI counter-2 | others
Oc1ccc(C=NNc2ncnc3nc[nH]c23)cc1 | · | · | · | -14.2 | · | · | · | ·
Cc1cc(N2C(=O)C(=O)C(=C(O)c3ccccc3)C2c2cccs2)no1 (stereo not drawn) | · | · | · | 2.5 | · | · | · | ·
COc1ccc(CNC(=O)c2c(N)n(CCCN3CCOCC3)c3nc4ccccc4nc23)cc1 | 100.0 | 55.1* | 13.3 | -46.5 | 4.3 | 0.5 | 132.2* | 107.2*
CC1CCCN(C(=O)c2cc(-c3cccs3)nc3ccccc23)C1 (stereo not drawn) | 0.7 | 83.4* | 26.1 | -16.0 | -2.6 | -0.3 | 1.1 | -1.4
Nc1nc2n(n1)C(c1cccs1)CC(c1ccc(Br)cc1)N2 (stereo not drawn) | 9.3 | 48.1* | 8.2 | -3.3 | -7.2 | -0.3 | 15.9 | 9.0 | GDH-TPI DR=7.84*
COc1ccc(C2Nc3ccccc3C(=O)N2c2ccc(C)cc2)cc1COc1ccccn1 (stereo not drawn) | -1.0 | 34.1* | 11.5 | -7.0 | -15.6 | 1.4 | + | +
CCCn1nc(C(=O)NC2CCCc3ccccc32)c2ccccc2c1=O (stereo not drawn) | 8.7 | -2.5 | 6.1 | -30.8 | -0.4 | · | · | ·
O=C(CN1C(=O)S/C(=C/c2cccs2)C1=O)N1CCCC1 | 3.3 | -1.4 | 21.4 | -2.9 | -9.7 | 1.0 | · | ·
O=C(NN=Cc1ccc(N2CCOCC2)o1)c1cccc(F)c1 | · | · | · | -7.6 | · | · | · | ·
CC1(C)Oc2ccc3ccc(=O)oc3c2/C(=C/NNC(N)=S)C1=O | -8.7 | 28.3* | 14.4 | · | 10.7 | -2.5 | + | 197.2*
O=C(c1ccc(=O)oc1)N1CCOCC1 | -13.7 | 10.8 | 22.5 | -4.9 | 2.9 | 1.1 | · | ·
FC(F)(F)c1ccc(Sc2nnc(-c3cccs3)n2CC2CCCO2)nc1 (stereo not drawn) | -5.0 | 83.2* | 6.1 | -8.1 | 5.8 | -1.6 | 98.5* | 68.8*
NC(=NOC(=O)CCCOc1ccccc1)c1ccncc1 | · | · | · | -13.5 | · | · | · | ·
COc1ccc(Nc2oc(-c3ccccc3)nc2C#N)cc1 | -3.8 | 3.0 | 6.7 | -4.9 | 6.3 | 2.2 | · | ·
CCCc1cc(=O)oc2cc(C)cc(OCC(=O)NCCCN3CCOCC3)c12 | 1.6 | 73.2* | 7.4 | -3.9 | 1.0 | 1.1 | 25.4 | 30.3*
c1ccc(N2CC3CCc4ccccc4C3=N2)cc1 (stereo not drawn) | 3.8 | 58.2* | 5.4 | -43.5 | 16.1 | -2.4 | 46.3* | 31.4*
CCn1c(=O)c2cc(C(=O)NCCN(C)C)sc2c2ccccc21 | -1.5 | 62.2* | 15.6 | -8.8 | 0.9 | 2.3 | 105.1* | 89.5*
Cc1cc(OC(C)C(=O)NC2CC(C)(C)NC(C)(C)C2)c2c(C)c(C)c(=O)oc2c1 (stereo not drawn) | · | 70.9* | 13.3 | · | · | · | + | +
O=C1OC2(CCN(C(=O)c3cccc(C(F)(F)F)c3)CC2)c2ccccc21 | · | · | · | -13.0 | · | · | · | ·
Cc1c(Cl)cccc1S(=O)(=O)Nc1ccn2nccc2c1 | · | · | · | -3.0 | · | · | · | ·
COC(=O)C1CC(Oc2ccccc2F)CN1C(=O)c1ccc(=O)n(C)n1 (stereo not drawn) | · | · | · | -11.0 | · | · | · | ·
CCOC(=O)c1ccc(-c2ccc3c(=O)c4ccccc4n(C)c3c2)cc1F | 97.8 | 57.1* | 13.2 | -17.6 | -10.5 | 0.5 | 132.7* | 116.7*
CCOC(=O)N1CCN(C(=O)COc2ccc3c(c2)C(=O)CC2(CCN(C(C)=O)CC2)O3)CC1 | -4.3 | 63.4* | 9.6 | -24.5 | 1.2 | 2.6 | 138.8* | 120.5*
Cc1nc2ccc(N)cc2c(=O)n1Cc1ccc(Cl)cc1 | 2.4 | 41.1* | 9.9 | 7.6 | -9.3 | -0.4 | 40.4* | 33.5*
COC(=O)c1cc(=O)nc2sc(-c3cccs3)nn12 | -3.8 | 34.8* | 28.8 | -16.3 | -2.1 | -3.3 | 6.1 | 0.1
SMILES | Mtb betalactam | FBA Mtb inh | GDH-TPI counter-1 | PriA SSB inh | Rv3671c protease | Mtb UGM inh | Mtb FBA confirm | GDH-TPI counter-2 | others
O=C(Nc1ccc(N2CCCCS2(=O)=O)cc1)Oc1ccccc1 | · | · | · | -9.0 | · | · | · | ·
CCC(=O)Nc1ccc(SCC(=O)Nc2nnc(CC)s2)nn1 | · | · | · | 0.0 | · | · | · | ·
CC(C)S(=O)(=O)c1cccc(-c2nnc(NC(=O)c3cccc(S(C)(=O)=O)c3)o2)c1 | · | · | · | -27.0 | · | · | · | ·
CC(=O)c1sc2nc(C)cc(C)c2c1N | 13.1 | 22.2 | 19.4 | -9.0 | -9.7 | -1.6 | · | ·
CCCN1C(=O)c2ccccc2NC1c1ccc(Cl)cc1 (stereo not drawn) | 6.2 | 60.3* | 11.3 | -21.2 | -3.3 | -1.1 | 131.6* | 106.8*
COc1ccc(Cl)cc1NC(=O)N1CCS[C@H](c2cc(F)ccc2F)CC1 | · | · | · | -21.0 | · | · | · | ·
COc1ccc2nc(NCCCNC(=O)c3cc(OC)c(OC)c(OC)c3)c(C#N)cc2c1 | ? | 31.7* | 8.4 | -14.7 | 8.1 | -0.3 | 13.0 | -4.7 | GDH-TPI DR=4.38*
Cc1cccc(NC(=O)c2cc(-c3ccc(C)s3)nc3ccccc23)n1 | 67.3 | 22.4 | 5.7 | -54.3 | -25.2 | 1.3 | · | ·
O=S(=O)(Cc1ccccc1)Nc1ccc(Br)cn1 | -1.0 | 4.2 | 3.5 | 4.9 | 12.4 | -0.7 | · | ·
Cc1cccc2c1-c1sc(C(=O)Nc3nccs3)cc1CO2 | 5.3 | 42.0* | 2.4 | -4.0 | -25.6 | -0.4 | 1.4 | -1.2
Cc1ccc(Nc2nc(NCC3CCCO3)nc(N)c2[N+](=O)[O-])cc1 (stereo not drawn) | 0.2 | 8.9 | 24.5 | -1.4 | -6.1 | -0.2 | · | ·
COc1c(C)cnc(Cn2c(=O)n(Cc3ccc(F)cc3)c(=O)c3sccc32)c1C | · | · | · | -10.0 | · | · | · | ·
COc1ccc2oc(C(=O)OCC(=O)NC3CCS(=O)(=O)C3)c(C)c2c1 (stereo not drawn) | · | 52.8* | 6.2 | · | · | · | 166.8* | 103.7*
O=C(NCCOc1ccccc1)Nc1cccs1 | · | · | · | -8.0 | · | · | · | ·
Cc1c(O)ccc2c(CC(=O)N[C@@H](Cc3c[nH]c4ccccc34)C(=O)O)cc(=O)oc12 | -4.2 | 37.8* | 8.6 | 0.0 | 5.2 | 0.5 | 89.4* | 61.7*
COc1ccccc1-c1nc(C#N)c(N2CCN(C(=O)c3ccco3)CC2)o1 | -3.5 | 15.9 | 5.3 | -6.6 | -4.8 | -0.6 | · | ·
CN(C)CCN(Cc1cc2cc3c(cc2[nH]c1=O)OCO3)C(=S)NCc1ccco1 | -6.7 | 32.4* | 25.2 | 10.8 | 2.6 | 1.1 | 77.1* | 52.3*
CC(C)CNc1oc(-c2ccccc2Cl)nc1C#N | 97.5 | 10.5 | 14.0 | 8.5 | -5.3 | -1.3 | · | ·
CC(C)CN(C(=O)COc1ccc2ccc(=O)oc2c1)C1CCS(=O)(=O)C1 (stereo not drawn) | 0.1 | 21.5 | 9.6 | 1.4 | 0.6 | -0.5 | · | ·
COc1ccc(-c2cc(C(F)(F)F)n3nc(C(=O)NCCCn4ccnc4)cc3n2)cc1 | -10.3 | 48.2* | 6.7 | 6.6 | 1.4 | 1.0 | 0.6 | -1.4
Cc1cc(=O)oc2c(O)c(O)ccc12 | · | 1.6 | 4.3 | 3.1 | · | · | · | ·
